# Only some compounds are listed: those with a hit (about 17% of all), similar ones and a draw of the others.
# HT1080 IDH1KD tx: HT-1080 IDH1 knockdown cell toxicity (counter line); AID 686971; Potency, µM (doses to about 46.1 µM), actives largely listed as cytotoxic; hit rate 2% among 360,000; HT-1080 IDH1 knockdown viability, ATP luminescence, 48 h
#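 % activity derives from luminescence (CellTiter-Glo), normalised to DMSO and no-cell wells. HT-1080-IDH1KD cells, 750/well, had 48 h compound exposure at 37 °C.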
# DT40 TDP1 CPT: DT40-hTDP1 cell growth loss with CPT. AID 686979. Potency, µM (highest dose often 46.2 µM), actives largely listed as inhibitors. hit rate 12% among 420,000. chicken DT40 Tdp1-/-;hTDP1 cells + 20 nM CPT, ATP luminescence, 48 h; also: nearly all actives have a fitted effect of over 55% in size
#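 Chicken DT40 Tdp1-/- cells complemented with human TDP1, 400 cells/well, exposed to compounds plus 20 nM camptothecin for at least 48 h at 37 C; viability read as ATP content by CellTiter-Glo luminescence.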
# TDP1 cell noCPT: qHTS for Inhibitors of human tyrosyl-DNA phosphodiesterase 1 (TDP1): qHTS in cells in absence of CPT. hit rate 15% among 420,000. AID 686978, 2013. DT40 Tdp1-/- hTDP1 cells, no CPT, ATP luminescence, 48 h. Potency, µM (highest dose often 46.2 µM), usual class: inhibitors; also: nearly all actives have a fitted effect of over 55% in size
#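 Camptothecin absent (DMSO only). Human TDP1-complemented DT40 knockout cells, 400 cells/well, 37 °C for minimum 48 hr; ATP measured via CellTiter-Glo, 30 min dark incubation, luminescence.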
# TGFb SMAD3 inh: blocks TGF-b signaling | HepG2 CAGA-GFP TGF-b/SMAD3 reporter, GFP fluorescence, 18 h; TGF-beta stimulated, 500 pg/mL final | Potency, µM (top dose mostly 46.1 µM), most hits filed as inhibitors | hit rate 1.2% among 410,000; also: nearly all actives have a fitted effect of over 65% in size
#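 Using HEPG2 CAGA-GFP reporter cells at 1000 cells/well, we pinned test compounds, stimulated with recombinant TGF-beta (500 pg/mL final) and measured total well GFP after 18 h.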
# HT1080-NT tox: kills 2HG-producing HT-1080-NT fibrosarcoma cells; HT-1080-NT fibrosarcoma viability, CellTiter-Glo ATP luminescence, 48 h; hit rate 1.6% among 360,000; Potency, µM (top dose mostly 46.1 µM), most hits filed as cytotoxic;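 also: NT is the 2HG producing partner of a matched IDH1 knockdown line; nearly all actives have a fitted effect of over 55% in size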
#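 Fibrosarcoma NT cells, 750 per well in 5% FBS RPMI, were exposed to compound for 48 hours. Viability: CellTiter-Glo luminescence.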
# HepG2 tox: counter-screen for TGF-b inhibitors: cytotoxicity in HepG2 cells; HepG2 CAGA-GFP viability, ATP luminescence, 18 h; Potency, µM (doses to about 46.1 µM), usual class: cytotoxic; hit rate 0.76% among 410,000; AID 588856
#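 HepG2 CAGA-GFP cells (1000/well, DMEM with 1% FBS) received compound, then TGF-beta at 500 pg/mL final, and were incubated 18 hours at 37 degrees C. Viability was read by CellTiter-Glo luminescence. Media-only wells were set as complete cell-killing and DMSO as no toxicity.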
# A number is an active result; n = inactive; u = inconclusive; x = no result shown. Calls follow the shape of the dose curve; as a rule, active = well fitted curve in the direction sought with a large enough effect; inconclusive = small, poorly fitted or top-dose-only effect, or another doubt; inactive = no such curve, though single readings can be large; an effect the other way counts as inactive or inconclusive.
SMILES,HT1080 IDH1KD tx,DT40 TDP1 CPT,TDP1 cell noCPT,TGFb SMAD3 inh,HT1080-NT tox,HepG2 tox
O=C(NCc1cccnc1)/C(=C/c1ccc(-c2ccc(Cl)cc2)o1)S(=O)(=O)c1ccccc1,5.6µM,5.2µM,7.3µM,u,6.3µM,4.5µM
CCc1nc2ccc(C(=O)NC3CCN(Cc4ccccc4)CC3)cn2c1N(C)Cc1cc2ccccc2s1,u,26µM,21µM,u,16µM,n
CC(OC(=O)/C(C#N)=C/c1ccco1)C(=O)N(C)c1ccccc1 (centres undefined),n,n,n,n,n,n
CN(c1ccccc1)c1ccc(/C=N/NC(=O)CC#N)cc1,n,u,u,n,n,n
CC(=O)Nc1c2c(nn1-c1ccccc1)CSC2,n,n,n,n,n,n
COc1ccc2cc(CNc3ccc(C)cc3)c(=O)n(CC(=O)Nc3ccc(OC)c(Cl)c3)c2c1,x,x,x,n,x,n
FC(F)(F)c1ccccc1NC(=S)Nn1cnnc1,n,u,n,n,n,n
Cc1cccc(N2CCN(C(=O)C3CCCN(S(=O)(=O)c4c(C)noc4C)C3)CC2)c1C (centres undefined),n,23.1µM,23.1µM,n,n,n
CCOC(=O)C(=O)N(C)c1c(CC)nc2c(OCc3ccc(OC)cc3)cccn12,n,u,n,n,n,n
CSc1ncccc1C(=O)NCC12CC3CC(CC(C3)C1)C2,n,n,n,n,n,n
O=C(CCNC(=O)c1ccccc1Cl)NCCC1=CCCCC1,n,n,n,n,n,n
Cc1[nH]c2ccccc2c1C(=O)C(=O)NC1CC(=O)N(c2ccc(F)cc2)C1 (centres undefined),n,n,n,n,n,n
COc1ccc(C(N)c2csc(Nc3cc(Oc4ccccc4)ncn3)n2)cc1 (centres undefined),u,23µM,23µM,u,u,n
N#Cc1ccc(C23CC4(C2)[C@H](CN(CC2CCCCC2)[C@@H]4c2ccccc2)C3c2ccccc2)cc1 (some centres undefined),n,u,16.4µM,n,n,n
CCCCOc1ccccc1C1CC(=O)Nc2ccc3ccccc3c21 (centres undefined),x,12µM,6.5µM,u,x,11µM
Cc1cc(NCCCN(C)C)n2c(nc3ccccc32)c1C#N,n,n,u,n,n,n
CC1CCN(S(=O)(=O)N2CCN(C(=O)c3ccc4c(c3)OCO4)CC2)CC1,n,n,n,n,n,n
O=C(COc1ccccc1C(=O)Nc1ccccc1)Nc1ccc(-c2ccccc2)cc1,x,u,11µM,n,x,n
O=C(CN1C(=O)c2ccccc2S1(=O)=O)Nc1cccc(S(=O)(=O)N2CCCCC2)c1,n,u,18µM,n,n,n
O=S(=O)(NC1CCCCC1Oc1ccccc1)c1ccc(Cl)cc1 (centres undefined),u,n,u,u,u,n
Cc1cc(C)c2c(CN3CCCCC3)cc(=O)oc2c1,n,n,n,n,n,n
COc1ccc(OC)c(C2CC(=O)Nc3ccc4ccccc4c32)c1 (centres undefined),x,u,u,n,x,n
CCOc1ccc(S(=O)(=O)N(CC(=O)NCC2CCCO2)c2ccc(F)cc2)cc1 (centres undefined),n,n,u,n,n,n
CCOc1cc2[nH]c(=O)n(CCC(=O)N3CCN(c4cccc(Cl)c4)CC3)c(=O)c2cc1OCC,x,u,u,n,x,n
CC1C(=O)N(Cc2cn(CC3CCCCC3)nn2)CCS(=O)(=O)N1Cc1ccc(-c2ccc(Cl)c(Cl)c2)cc1 (centres undefined),n,10µM,9.2µM,u,u,n
SMILES,HT1080 IDH1KD tx,DT40 TDP1 CPT,TDP1 cell noCPT,TGFb SMAD3 inh,HT1080-NT tox,HepG2 tox
O=[N+]([O-])c1ccc(S(=O)(=O)NCc2nc3cccnc3n2Cc2ccccc2Cl)cc1,x,14.6µM,14.6µM,u,x,n
COc1ccc(N2CCN(C(=O)Cn3cnc4sc(C)c(S(=O)(=O)N5CCCCC5)c4c3=O)CC2)cc1,x,u,u,n,x,n
CCC(=O)N1CCCC(C(=O)Nc2ccc3cn[nH]c3c2)CC1 (centres undefined),n,n,n,n,n,n
CC(C)C(=O)NCCc1nc2ccccc2n1C,n,n,n,n,n,n
O=C(OC(C(=O)N1CCOCC1)c1ccccc1)c1c2c(nc3ccccc13)CCCC2 (centres undefined),x,u,14µM,n,x,n
CCCCCCN1CCN(C2CN(Cc3ccc(C)cc3)S(=O)(=O)C2)CC1 (centres undefined),n,23µM,u,u,n,n
COc1ccc(OC)c(NC(=O)CSc2nccn2-c2cc(C)cc(C)c2)c1,x,15µM,16µM,n,x,n
Cc1ccc(CSCCC(=O)NCc2ccc(F)cc2Cl)cc1,x,n,n,n,x,n
CCCCc1ccc(NC(=S)N2CCCC2)cc1,n,12µM,15µM,u,n,n
CC(=O)C1=CCC(c2ccccc2Cl)N(S(=O)(=O)c2ccc(C)cc2)C1 (centres undefined),u,u,u,u,u,n
Cc1ccc(C(NC(=O)CN2C(=O)NC3(CCCC3)C2=O)c2ccccc2)cc1 (centres undefined),n,n,n,n,n,n
CCCCCCn1c(=O)n2n(c1=O)[C@@H]1CN(S(=O)(=O)c3ccc(C)cc3)C[C@]1(O)[C@@H](OC(=O)Nc1c(C)noc1C)C2,n,u,29.1µM,n,n,n
Cc1nnc(NC(=O)C(=O)c2cc(C)n(-c3ccc(C)c(C)c3)c2C)s1,x,n,n,n,x,n
Cc1ccc2c(c1)/C(=N/OS(=O)(=O)c1ccccc1)CCS2,n,u,n,u,n,n
COc1ccc(-c2cn(-c3ccc(C)cc3C)c(=O)[nH]2)cc1OC,n,15µM,u,n,n,n
O=Cc1ccc(-c2cccs2)s1,n,n,n,5.6µM,n,n
Cc1cc(C)cc(NC(=O)Nc2c(Br)cnn2C)c1,n,n,u,n,n,n
COC(=O)c1cccc(NC(=S)Nc2ccc(Cl)c(Cl)c2)c1,u,n,25.9µM,u,n,n
COC(=O)c1ccc2cc(OC)cc([N+](=O)[O-])c2n1,n,n,n,n,n,n
COc1ccc(CC(=O)Nc2ccc(S(=O)(=O)N3CCCCC3)cc2)cc1OC,n,u,u,n,n,n
COC(=O)N1CCc2c(sc(NC(=O)C3COc4ccccc4O3)c2C(N)=O)C1 (centres undefined),n,15µM,16µM,n,n,n
Cc1ccc(-c2nc(NC(=O)c3nn(C)cc3[N+](=O)[O-])sc2C)cc1,11.6µM,u,n,u,5.8µM,n
O=C(CN1CCN(Cc2ccccc2)CC1)Nc1ccc(N2CCOCC2)cc1,n,n,n,n,n,n
COCCNc1nc(N)c([N+](=O)[O-])c(Nc2ccc(F)cc2)n1,15µM,n,n,n,u,n
